Laboratory results: PubChem BioAssay AID1159580 (chemical genetic matrix, 2015)
“And” between values parts separate entries of the source, which are not always exact repeats. Identical values can stand only once. Hit rate of the full screen: of about 5,500 compounds, about 2,000 (36%) were called active. Inconclusive results (about 18%) are left out. Rule as the data show it: active = normalized growth mostly below about 0.91 (no sharp cut-off); inconclusive = no clear call, values can overlap the other calls; inactive = mostly above about 0.92. This is one part of the list.

Assay: chemical genetic growth profiling, strain panel (AID 1159580);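 also: tested at 20 µM; growth read once vehicle control cultures reached saturation at 30 °C; 1 = growth at the plate median or of vehicle wells; lower values mean less growth of the strain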
Conditions: growth OD

Measured: normalized growth

CCCCC[C@H]1C(=O)O[C@H](C)[C@H](NC(=O)c2cccc(NC=O)c2O)C(=O)O[C@@H](C)[C@@H]1OC(=O)CC(C)C
inactive: S. cerevisiae deletion strains, locus YBR021W, strain FUR4, stronger effect = lower value 0.965 | S. cerevisiae deletion strains, locus YBR229C, strain ROT2, stronger effect = lower value 0.949 | S. cerevisiae deletion strains, locus YCL029C, strain bik1, stronger effect = lower value 0.922 | S. cerevisiae deletion strains, locus YDL074C, strain BRE1, stronger effect = lower value 0.797 | S. cerevisiae deletion strains, locus YDL101C, strain DUN1, stronger effect = lower value 0.936 | S. cerevisiae deletion strains, locus YDL185W, strain tfp1, stronger effect = lower value 0.919 | S. cerevisiae deletion strains, locus YDR101C, strain arx1, stronger effect = lower value 0.93 | S. cerevisiae deletion strains, locus YDR162C, strain NBP2, stronger effect = lower value 0.905 | S. cerevisiae deletion strains, locus YDR502C, strain sam2, stronger effect = lower value 0.939 | S. cerevisiae deletion strains, locus YEL061C, strain CIN8, stronger effect = lower value 0.936 | S. cerevisiae deletion strains, locus YER110C, stronger effect = lower value 0.979 | S. cerevisiae deletion strains, locus YER155C, strain BEM2, stronger effect = lower value 0.978 | S. cerevisiae deletion strains, locus YGL248W, strain PDE1, stronger effect = lower value 0.912 | S. cerevisiae deletion strains, locus YHR030C, strain SLT2, stronger effect = lower value 0.947 and 0.873 | S. cerevisiae deletion strains, locus YHR079C, strain IRE1 (second series), stronger effect = lower value 0.943 | S. cerevisiae deletion strains, locus YHR079C, strain IRE1, stronger effect = lower value 0.863 | S. cerevisiae deletion strains, locus YHR094C, strain hxt1, stronger effect = lower value 0.933 | S. cerevisiae deletion strains, locus YIL066C, strain RNR3, stronger effect = lower value 0.88 | S. cerevisiae deletion strains, locus YIL073C, strain SPO22, stronger effect = lower value 0.844 | S. cerevisiae deletion strains, locus YIR030C, strain dcg1, stronger effect = lower value 0.946 | S. cerevisiae deletion strains, locus YJL134W, strain LCB3, stronger effect = lower value 0.932 | S. cerevisiae deletion strains, locus YJL168C, strain set2, stronger effect = lower value 0.933 | S. cerevisiae deletion strains, locus YJL187C, strain SWE1 (second series), stronger effect = lower value 0.889 | S. cerevisiae deletion strains, locus YJR066W, strain TOR1, stronger effect = lower value 0.861 | S. cerevisiae deletion strains, locus YKL068W, stronger effect = lower value 1.02 | S. cerevisiae deletion strains, locus YKL085W, strain MDH1 (second series), stronger effect = lower value 0.961 | S. cerevisiae deletion strains, locus YKL085W, strain MDH1, stronger effect = lower value 0.961 | S. cerevisiae deletion strains, locus YKL190W, strain CNB1, stronger effect = lower value 0.933 | S. cerevisiae deletion strains, locus YKR001C, strain vps1, stronger effect = lower value 0.922 | S. cerevisiae deletion strains, locus YLR039C, strain RIC1, stronger effect = lower value 0.933 | S. cerevisiae deletion strains, locus YLR058C, strain SHM2, stronger effect = lower value 0.932 | S. cerevisiae deletion strains, locus YLR102C, strain apc9, stronger effect = lower value 0.944 | S. cerevisiae deletion strains, locus YLR262C, strain YPT6, stronger effect = lower value 0.84 | S. cerevisiae deletion strains, locus YLR268W, strain sec22, stronger effect = lower value 0.923 | S. cerevisiae deletion strains, locus YLR330W, strain CHS5, stronger effect = lower value 0.962 | S. cerevisiae deletion strains, locus YLR342W, strain FKS1 (second series), stronger effect = lower value 0.887 | S. cerevisiae deletion strains, locus YLR371W, strain rom2, stronger effect = lower value 0.921 | S. cerevisiae deletion strains, locus YLR418C, strain cdc73, stronger effect = lower value 0.893 | S. cerevisiae deletion strains, locus YML016C, strain PPZ1, stronger effect = lower value 0.946 | S. cerevisiae deletion strains, locus YML124C, strain tub3, stronger effect = lower value 0.943 | S. cerevisiae deletion strains, locus YMR263W, strain SAP30, stronger effect = lower value 0.921 | S. cerevisiae deletion strains, locus YMR307W, strain GAS1, stronger effect = lower value 0.616 | S. cerevisiae deletion strains, locus YNL067W, strain RPL9B, stronger effect = lower value 0.921 | S. cerevisiae deletion strains, locus YNL233W, strain BNI4, stronger effect = lower value 0.914 | S. cerevisiae deletion strains, locus YNL307C, strain MCK1, stronger effect = lower value 0.967 | S. cerevisiae deletion strains, locus YNL322C, strain KRE1, stronger effect = lower value 0.937 | S. cerevisiae deletion strains, locus YOL006C, strain TOP1, stronger effect = lower value 0.736 | S. cerevisiae deletion strains, locus YOL012C, strain htz1 0.619 | S. cerevisiae deletion strains, locus YOL147C, strain pex11, stronger effect = lower value 0.942 | S. cerevisiae deletion strains, locus YOR061W, strain CKA2, stronger effect = lower value 0.895 | S. cerevisiae deletion strains, locus YOR069W, strain VPS5, stronger effect = lower value 0.932 | S. cerevisiae deletion strains, locus YOR136W, strain idh2, stronger effect = lower value 0.983 | S. cerevisiae deletion strains, locus YOR231W, strain MKK1, stronger effect = lower value 0.864 | S. cerevisiae deletion strains, locus YOR316C, strain cot1, stronger effect = lower value 0.945 | S. cerevisiae deletion strains, locus YPL256C, strain CLN2, stronger effect = lower value 0.912 | S. cerevisiae deletion strains, locus YPR119W, strain clb2, stronger effect = lower value 0.939 | S. cerevisiae deletion strains, locus YPR167C, strain met16, stronger effect = lower value 0.939 | S. cerevisiae deletion strains, strain wtn01, stronger effect = lower value 0.901
0.875 (inactive) and 0.859 (active): S. cerevisiae deletion strains, locus YJL095W, strain BCK1, stronger effect = lower value
active: S. cerevisiae deletion strains, locus YDL035C, strain GPR1, stronger effect = lower value 0.839 | S. cerevisiae deletion strains, locus YDL134C, strain PPH21, stronger effect = lower value 0.86 | S. cerevisiae deletion strains, locus YDL192W, strain arf1, stronger effect = lower value 0.91 | S. cerevisiae deletion strains, locus YDR318W, strain mcm21, stronger effect = lower value 0.908 | S. cerevisiae deletion strains, locus YDR388W, stronger effect = lower value 0.913 | S. cerevisiae deletion strains, locus YER167W, strain BCK2, stronger effect = lower value 0.904 | S. cerevisiae deletion strains, locus YGL078C, strain dbp3, stronger effect = lower value 0.895 | S. cerevisiae deletion strains, locus YGL086W, strain mad1, stronger effect = lower value 0.923 | S. cerevisiae deletion strains, locus YGR135W, strain pre9, stronger effect = lower value 0.891 | S. cerevisiae deletion strains, locus YGR252W, strain gcn5, stronger effect = lower value 0.684 | S. cerevisiae deletion strains, locus YHR129C, strain ARP1, stronger effect = lower value 0.904 | S. cerevisiae deletion strains, locus YHR200W, strain rpn10, stronger effect = lower value 0.904 | S. cerevisiae deletion strains, locus YIL125W, strain kgd1, stronger effect = lower value 0.896 | S. cerevisiae deletion strains, locus YJR043C, strain POL32, stronger effect = lower value 0.838 | S. cerevisiae deletion strains, locus YLR113W, strain HOG1, stronger effect = lower value 0.777 | S. cerevisiae deletion strains, locus YML032C, strain rad52, stronger effect = lower value 0.83 | S. cerevisiae deletion strains, locus YMR078C, strain ctf18, stronger effect = lower value 0.9 | S. cerevisiae deletion strains, locus YMR223W, strain ubp8, stronger effect = lower value 0.88 | S. cerevisiae deletion strains, locus YNL183C, strain NPR1, stronger effect = lower value 0.827 | S. cerevisiae deletion strains, locus YNL250W, strain rad50, stronger effect = lower value 0.853 | S. cerevisiae deletion strains, locus YNL271C, strain bni1, stronger effect = lower value 0.9 | S. cerevisiae deletion strains, locus YNL298W, strain CLA4, stronger effect = lower value 0.891 | S. cerevisiae deletion strains, locus YNR052C, strain pop2, stronger effect = lower value 0.874 | S. cerevisiae deletion strains, locus YOR144C, strain elg1, stronger effect = lower value 0.933 | S. cerevisiae deletion strains, locus YOR184W, strain ser1, stronger effect = lower value 0.674 | S. cerevisiae deletion strains, locus YPR141C, strain kar3, stronger effect = lower value 0.9 | S. cerevisiae deletion strains, locus YPR163C, strain tif3, stronger effect = lower value 0.893 | S. cerevisiae strains, strain wild type, stronger effect = lower value 0.895
